The record followed here is PubChem BioAssay (NCATS).

Assay [1] in a line: Viability counterscreen for antagonist of constitutive androstane receptor (CAR) against the NCATS DSHEA and TCM libraries (AID 1794837).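 Also: compound exposure lasted 24 h before viability reading; 0% is about no effect.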 The method, boiled down:
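Cells: HepG2 line carrying CYP2B6 reporter and hCAR, seeded and attached 5 h. Then pin-transferred test substances plus agonist CITCO at 48 uM final; 24 h incubation; fluorogenic viability reagent, 1 h.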
Background: A counterscreen serves to expose hits that act by an unwanted route or on another target.

Assay [2] is described as follows: Viability counterscreen for agonist of constitutive androstane receptor (CAR) against the NCATS DSHEA and TCM libraries (AID 1794838).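 Also: HepG2 cells with CYP2B6 reporter and hCAR plus 0.75 µM PK11195 antagonist; 0% is about no effect.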 In a few lines:
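Cell health was measured as CellTiter-Fluor signal in HepG2-CYP2B6-hCAR cells treated for 24 h with substances alongside the hCAR antagonist PK11195 (0.75 uM final).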

Assay [3] is described as follows: HepG2 viability counterscreen (readout 2: ATP content) against the NCATS DSHEA and TCM libraries (AID 1794840). Also: 0% is about no effect. The method, boiled down: (§1)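 Same wells read twice: first fluorescence from cleaved GF-AFC substrate (25 uM final, 30 min, 37C) for live-cell protease, then CellTiter-Glo luminescence after 30 min at room temperature for ATP. HepG2 cells were exposed ~24 h to substances.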

A short description of assay [4]: HepG2 viability counterscreen (readout 1: protease activity) against the NCATS DSHEA and TCM libraries (AID 1794841).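 Also: cells exposed to compounds for about 24 h before the protease read; 0% is about no effect.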 The method, boiled down:
as §1

Assay [5] addresses Cytochrome P450 2D6 (Homo sapiens) (UniProt P10635). As to the kind of experiment: qHTS for inhibitors of CYP2D6 against the NCATS DSHEA and TCM libraries (AID 1919972). Also: % is scaled to controls: 0 for no effect and ±100 for the full control effect. In a few lines:
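Luminescent P450-Glo read-out of CYP2D6 turnover of a luciferin substrate after NADPH-driven reaction of 30-45 min at room temperature. Compounds were first preincubated 15 min with enzyme at titrated concentrations; quinidine was the intraplate control.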
In general terms: qHTS replaces the single test concentration by a dilution series.

Assay [6] concerns the target Cytochrome P450 2C9 (Homo sapiens) (UniProt P11712). Nature of the assay: qHTS for inhibitors of CYP2C9 against the NCATS DSHEA and TCM libraries (AID 1919973). Also: potency is read from the fitted curve at half-maximal effect. In a few lines:
(§2)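 Read-out is luminescence after P450-Glo detection (30 min, RT). Before that: 15 min compound–enzyme preincubation, then 30-45 min reaction with 1x NADPH regeneration solution, substrate concentration isoform-specific.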

In assay [7] the target is Cytochrome P450 2C19 (Homo sapiens) (UniProt P33261). Nature of the assay: qHTS for inhibitors of CYP2C19 against the NCATS DSHEA and TCM libraries (AID 1919974).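 Also: luminescence from luciferin released by CYP2C19 oxidation of a pro-luciferin substrate.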 Also: potency is read from the fitted curve at half-maximal effect. In a few lines:
as §2

Assay [8] in a line: KB-3-1 P-gp reporter qHTS against the NCATS DSHEA and TCM libraries (AID 1919975). Also: 0% is about no effect. In a few lines: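 KB-3-1 parental line, 1536-well qHTS: cells seeded, ~4 h attachment, pintool compound addition, ~72 h at 37C, then CellTiter-Glo, 30 min RT, luminescence. Concentration-response format.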
The nature of assay [9]: qHTS Counterscreen for compound interference against the NCATS DSHEA and TCM libraries (AID 1919978).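 Also: compounds preincubated with 1 µM D-luciferin or buffer before detection reagent; % of control where 0% means no effect.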 Particulars: firefly luciferase detection reagent interference, luminescence. The method, boiled down: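 Compounds, titrated from 19.5 nM to 39.8 uM final, were pinned onto 1 uM D-luciferin or plain 100 mM potassium phosphate. After 15 min at room temperature, luciferin detection reagent was added for 30 min before the luminescence read.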

Assay [10] can be described thus: Dual reporter qHTS for agonist of Pregnane X Receptor (hPXR) against the NCATS DSHEA and TCM libraries: Fluorescence readout (AID 1920058). Also: 0% is about no effect. The method, boiled down: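 HepG2 hPXR-Luc, 2000 cells/well, 5 h attach; cpds ~24 h, 37 °C/5% CO2; CellTiter-Fluor 1 h; fluor. Ex/Em 405/540 nm = viability.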
Assay [11] deals with Nuclear receptor subfamily 1 group I member 2 (Homo sapiens) (UniProt O75469). Nature of the assay: Dual reporter qHTS for antagonist of Pregnane X Receptor (hPXR) against the NCATS DSHEA and TCM libraries: Luminescence Readout (AID 1920060). Also: 0% is about no effect. The method, boiled down: (§3)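 Rifampicin-stimulated (2 uM final) hPXR-luciferase HepG2 cells were treated for 24 h with DSNP/TCM substances. Viability came from CellTiter-Fluor fluorescence, reporter activity from ONE-Glo luminescence.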

Assay [12] can be described thus: Dual reporter qHTS for antagonist of Pregnane X Receptor (hPXR) against the NCATS DSHEA and TCM libraries: Fluorescence Readout (AID 1920061). Also: 0% is about no effect. In a few lines: as §3
Assay [13] has as its target Cytochrome P450 1A2 (Homo sapiens) (UniProt P05177). As to the kind of experiment: qHTS for inhibitors of CYPIA2 against the NCATS DSHEA and TCM libraries (AID 1919976). Also: potency is read from the fitted curve at half-maximal effect. The method, boiled down: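 CYP1A2 + luciferin substrate, 100 mM KPO4-type buffer; cmpd 15 min RT; 1x NADPH regen, 30-45 min RT dark; detection reagent 30 min RT; luminescence. Minus-enzyme wells as background; furafylline intraplate control.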

The target in assay [14] is Cytochrome P450 3A4 (Homo sapiens) (UniProt P08684). Nature of the assay: qHTS for inhibitors of CYP3A4 against the NCATS DSHEA and TCM libraries (AID 1919971).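 Also: % is scaled to controls: 0 for no effect and ±100 for the full control effect; inhibition lowers luminescence from luciferin made by CYP3A4.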 In a few lines:
as §2

Assay [15] has as its target Nuclear receptor subfamily 1 group I member 2 (Homo sapiens) (UniProt O75469). As to the kind of experiment: Dual reporter qHTS for agonist of Pregnane X Receptor (hPXR) against the NCATS DSHEA and TCM libraries: Luminescence readout (AID 1920059). Also: 0% is about no effect. In a few lines:
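hPXR-Luc HepG2 cells, 2000/well in 5% charcoal-stripped FBS medium, attached 5 h, then exposed 24 h at 37C to compounds. Viability by CellTiter-Fluor, then luciferase luminescence with ONE-Glo.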

Assay [16] concerns the target Mitogen-activated protein kinase 10 (Mus musculus) (UniProt Q61831). As to the kind of experiment: JNK3 AlphaScreen Assay (AID 530; active = well fitted curve in either direction with a large enough effect, not every such curve was filed as active;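 also: kinase came from lysate of stimulated human HepG2 cells; signal reports phosphorylation of biotinylated GST-cJun 1-79 at Ser73 with 10 µM ATP; series mostly up to about 57 µM; % is scaled to controls: 0 for no effect and ±100 for the full control effect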). The method, boiled down: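 Pre-activated (IL-1β/TNFα) JNK3 in HepG2 lysates phosphorylates biotin-GST-cJun(1-79), 10 uM ATP; anti-phospho-cJun(Ser73) AlphaScreen read at room temperature, pH 7.6 Tris buffer. Compounds pre-incubated 15 min as titrations.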
(In general: In Alpha technology, singlet oxygen from a donor bead excites a nearby acceptor bead.)

A number with no mark means an inactive call. Inconclusive results are not listed. Activity calls are given as the source filed them. Unless noted, calls follow the shape of the dose curve; as a rule, active = well fitted curve in the direction sought with a large enough effect; inconclusive = small, poorly fitted or top-dose-only effect, or another doubt; inactive = no such curve, though single readings can be large; an effect the other way counts as inactive or inconclusive.

Sequence of Cytochrome P450 2C19 (Homo sapiens) (P33261 whole entry, looked up): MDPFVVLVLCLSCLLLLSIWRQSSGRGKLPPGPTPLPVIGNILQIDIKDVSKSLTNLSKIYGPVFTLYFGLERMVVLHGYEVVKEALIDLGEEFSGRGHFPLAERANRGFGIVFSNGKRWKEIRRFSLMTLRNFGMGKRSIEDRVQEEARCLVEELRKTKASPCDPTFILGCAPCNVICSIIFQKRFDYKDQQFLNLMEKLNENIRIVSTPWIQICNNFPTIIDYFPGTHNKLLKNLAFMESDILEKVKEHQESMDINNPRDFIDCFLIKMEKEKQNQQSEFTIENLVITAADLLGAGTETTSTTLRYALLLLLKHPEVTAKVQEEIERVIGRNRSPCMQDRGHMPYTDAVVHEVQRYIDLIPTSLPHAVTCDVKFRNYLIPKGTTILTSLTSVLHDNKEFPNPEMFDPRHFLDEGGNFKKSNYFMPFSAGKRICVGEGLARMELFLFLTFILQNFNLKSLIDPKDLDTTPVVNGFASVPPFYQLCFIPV
Sequence of Nuclear receptor subfamily 1 group I member 2 (Homo sapiens) (O75469 whole entry, looked up): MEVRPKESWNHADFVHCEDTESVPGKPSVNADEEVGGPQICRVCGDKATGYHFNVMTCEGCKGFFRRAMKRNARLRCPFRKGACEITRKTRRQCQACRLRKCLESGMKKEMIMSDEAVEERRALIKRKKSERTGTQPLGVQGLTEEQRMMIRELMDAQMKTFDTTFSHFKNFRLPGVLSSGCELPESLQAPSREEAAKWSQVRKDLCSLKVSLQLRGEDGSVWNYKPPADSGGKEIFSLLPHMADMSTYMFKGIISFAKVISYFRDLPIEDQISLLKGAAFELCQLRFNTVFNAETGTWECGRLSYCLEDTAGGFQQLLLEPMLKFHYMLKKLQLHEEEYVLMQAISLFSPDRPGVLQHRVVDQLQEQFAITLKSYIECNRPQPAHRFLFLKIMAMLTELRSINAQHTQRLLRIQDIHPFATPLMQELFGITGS
Sequence of Cytochrome P450 2C9 (Homo sapiens) (P11712 whole entry, looked up, canonical isoform): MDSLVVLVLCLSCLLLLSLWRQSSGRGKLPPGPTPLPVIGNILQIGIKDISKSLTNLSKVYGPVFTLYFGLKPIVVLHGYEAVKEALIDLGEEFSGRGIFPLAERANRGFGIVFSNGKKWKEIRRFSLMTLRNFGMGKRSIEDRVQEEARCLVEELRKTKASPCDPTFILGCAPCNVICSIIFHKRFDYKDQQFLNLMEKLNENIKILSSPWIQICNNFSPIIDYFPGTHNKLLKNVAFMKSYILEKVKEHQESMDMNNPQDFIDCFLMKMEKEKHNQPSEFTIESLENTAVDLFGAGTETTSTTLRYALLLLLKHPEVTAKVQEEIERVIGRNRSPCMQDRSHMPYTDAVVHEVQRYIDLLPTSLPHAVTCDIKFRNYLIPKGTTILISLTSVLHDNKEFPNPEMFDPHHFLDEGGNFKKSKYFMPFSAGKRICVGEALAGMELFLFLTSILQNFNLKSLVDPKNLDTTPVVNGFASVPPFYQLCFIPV
Sequence of Cytochrome P450 1A2 (Homo sapiens) (P05177 whole entry, looked up): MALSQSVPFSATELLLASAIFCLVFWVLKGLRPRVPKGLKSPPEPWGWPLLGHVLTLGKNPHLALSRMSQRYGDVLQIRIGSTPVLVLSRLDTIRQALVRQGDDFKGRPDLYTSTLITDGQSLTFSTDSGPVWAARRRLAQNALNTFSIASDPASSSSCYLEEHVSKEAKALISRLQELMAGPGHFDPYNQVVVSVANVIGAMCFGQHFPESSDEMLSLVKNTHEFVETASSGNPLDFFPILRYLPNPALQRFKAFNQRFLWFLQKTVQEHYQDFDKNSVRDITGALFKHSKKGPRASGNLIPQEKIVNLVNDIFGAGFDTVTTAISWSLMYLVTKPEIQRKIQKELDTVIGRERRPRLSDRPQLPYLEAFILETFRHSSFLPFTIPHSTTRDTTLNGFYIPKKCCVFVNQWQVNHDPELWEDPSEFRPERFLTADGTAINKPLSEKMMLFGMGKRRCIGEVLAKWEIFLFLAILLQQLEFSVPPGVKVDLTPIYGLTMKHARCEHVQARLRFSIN
Sequence of Cytochrome P450 3A4 (Homo sapiens) (P08684 whole entry, looked up): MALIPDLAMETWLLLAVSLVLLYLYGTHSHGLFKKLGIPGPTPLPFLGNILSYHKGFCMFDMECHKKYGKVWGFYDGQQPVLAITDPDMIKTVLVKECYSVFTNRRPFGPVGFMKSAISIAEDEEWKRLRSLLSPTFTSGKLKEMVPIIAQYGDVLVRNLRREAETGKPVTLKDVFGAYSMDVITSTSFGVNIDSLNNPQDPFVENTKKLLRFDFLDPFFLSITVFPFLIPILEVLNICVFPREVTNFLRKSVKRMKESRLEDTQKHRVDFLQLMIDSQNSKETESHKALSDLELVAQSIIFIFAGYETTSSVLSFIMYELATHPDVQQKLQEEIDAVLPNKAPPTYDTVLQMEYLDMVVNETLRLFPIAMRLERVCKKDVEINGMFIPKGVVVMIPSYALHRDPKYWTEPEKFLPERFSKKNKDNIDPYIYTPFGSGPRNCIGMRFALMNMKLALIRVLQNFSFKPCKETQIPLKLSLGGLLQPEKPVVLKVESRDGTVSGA
Sequence of Cytochrome P450 2D6 (Homo sapiens) (P10635 whole entry, looked up): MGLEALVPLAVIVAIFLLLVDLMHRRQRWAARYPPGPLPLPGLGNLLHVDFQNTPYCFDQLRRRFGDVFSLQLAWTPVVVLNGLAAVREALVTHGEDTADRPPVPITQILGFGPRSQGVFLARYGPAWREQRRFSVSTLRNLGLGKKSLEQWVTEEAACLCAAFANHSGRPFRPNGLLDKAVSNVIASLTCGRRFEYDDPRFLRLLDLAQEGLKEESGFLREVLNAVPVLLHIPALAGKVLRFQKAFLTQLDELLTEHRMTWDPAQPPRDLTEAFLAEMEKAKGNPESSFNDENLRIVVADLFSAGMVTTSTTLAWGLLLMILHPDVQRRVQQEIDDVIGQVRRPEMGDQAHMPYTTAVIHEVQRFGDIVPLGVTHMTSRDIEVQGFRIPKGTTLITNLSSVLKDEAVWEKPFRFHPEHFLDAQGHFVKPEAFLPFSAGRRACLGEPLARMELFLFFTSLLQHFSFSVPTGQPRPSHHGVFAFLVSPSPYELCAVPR

Take `O=C(O)[C@H]1O[C@@H](Oc2c(-c3ccc(O)c(O)c3)oc3cc(O)cc(O)c3c2=O)[C@H](O)[C@@H](O)[C@@H]1O`: the result in assay [1], in [2], in assay [3], in assay [4], in [8] and in assay [10] was inactive. In addition, the call in [11] and in assay [12] was inactive. For the same molecule, in assay [5], the Potency entry is “inactive”. Besides, the Potency in assay [6] is 14.1 µM (active); in assay [7], 3.98 µM (active). Moreover, the max response in assay [9] is 3.23%.

Turning to `O=C(O[C@@H]1Cc2c(O)cc(O)cc2O[C@@H]1c1ccc(O)c(O)c1)c1cc(O)c(O)c(O)c1`, the molecule was classed as inactive in [1], in [2], in assay [3], in assay [4], in [8] and in [10]. For the same molecule, the molecule was called inactive in [11] and in assay [12]. The Potency in assay [6] is 12.6 µM (active). The Potency result in assay [13] was “inactive”. Moreover, the max response in assay [9] is 2.25%.

For `Cc1ccc(C(C)C)cc1`, the outcome in assay [1], in assay [2], in [3], in assay [4], in [8] and in [10] was inactive. Besides, the result in assay [11] and in assay [12] was inactive. The Potency entry in [14], in assay [5], in assay [6], in assay [7], in assay [13] and in assay [15] was “inactive” each time. Also, the max response in [9] is -0.622%.

`C[C@@H]1CC[C@]2(C)CC[C@]3(C)C(=CC(=O)C4[C@@]5(C)CC[C@@H](O)[C@](C)(C(=O)O)C5CC[C@]43C)C2[C@H]1C` (some centres not stated): the outcome in assay [1], in assay [2], in assay [3], in assay [4], in assay [8] and in [10] was inactive. The molecule was classed as inactive in assay [11] and in assay [12]. For the same molecule, the Potency entry in assay [5] and in assay [15] was “inactive” throughout. For the same molecule, the max response in [9] was 2.52%.

Regarding `CC(C)[C@H](C)CC[C@@H](C)[C@H]1CC[C@H]2[C@@H]3CC=C4C[C@@H](O)CC[C@]4(C)[C@H]3CC[C@]12C`, the call in [1], in [2], in assay [3], in [4], in assay [8] and in assay [10] was inactive. Further, the molecule was called inactive in assay [11] and in [12]. For the same molecule, the Potency result in assay [14], in [5], in assay [6], in assay [7], in assay [13] and in assay [15] was “inactive” throughout. Also, the max response in assay [9] was 2.09%.

For `CCCCCCCC/C=C\CCCCCCCCCCCCCC(=O)O`, the molecule was called inactive in assay [1], in [2], in assay [3], in [4], in assay [8] and in [10]. In addition, the molecule was classed as inactive in assay [11] and in assay [12]. In addition, the Potency entry in assay [5], in assay [6], in [7] and in [13] was “inactive” each time. Further, the max response in assay [9] was -2.19%.

Turning to `C[C@@H]1OC(O[C@H]2[C@H](O)[C@@H](O)[C@H](OC[C@H]3O[C@@H](OC(=O)[C@]45CCC(C)(C)C[C@@H]4C4=CCC6[C@@]7(C)CC[C@H](OC8OC[C@H](O)[C@H](O)[C@H]8OC8O[C@@H](C)[C@H](O)[C@@H](O)[C@H]8O)[C@@](C)(CO)C7CC[C@@]6(C)[C@]4(C)CC5)[C@H](O)[C@@H](O)[C@@H]3O)O[C@@H]2CO)[C@H](O)[C@H](O)[C@H]1O` (some centres not stated), the result in assay [1], in assay [2], in assay [3], in [4], in assay [8] and in [10] was inactive. Further, the molecule was called inactive in assay [11] and in assay [12]. Also, the Potency entry in [14], in [6], in assay [7], in assay [13] and in [15] was “inactive” in each case. The max response in [9] was -2.4%.

Regarding `COc1ccc(-c2coc3cc(O[C@@H]4O[C@H](CO)[C@@H](O)[C@H](O)[C@H]4O)ccc3c2=O)cc1`, the molecule was called inactive in [1], in assay [2], in [3], in [4], in assay [8] and in assay [10]. Moreover, the molecule was classed as inactive in assay [11] and in assay [12]. For the same molecule, the Potency entry in assay [14], in [5], in assay [6], in assay [7] and in assay [13] was “inactive” in each case. Moreover, the max response in [9] is 3.05%.

On to `O=Cc1ccccc1O`, for which the call in assay [1], in assay [2], in assay [3], in assay [4], in assay [8] and in assay [10] was inactive. Moreover, the molecule was called inactive in assay [11] and in assay [12]. The Potency result in assay [14], in assay [5], in [6], in [7], in [13] and in [15] was “inactive” throughout. In assay [9], the max response was 1.96%.

Regarding `C=C1C[C@@]23CC[C@H]4[C@](C)(CCC[C@]4(C)C(=O)O[C@@H]4O[C@H](CO)[C@@H](O)[C@H](O)[C@H]4O)[C@@H]2CC[C@]1(O[C@H]1O[C@@H](CO)[C@H](O)[C@@H](O)[C@@H]1O)C3`, the result in assay [1], in [2], in [3], in [4], in assay [8] and in [10] was inactive. Moreover, the outcome in assay [11] and in assay [12] was inactive. Moreover, the Potency entry in [14], in [5] and in [6] was “inactive” in each case. The max response in assay [9] is 3.88%.

On to `C=CC(C)(CCC=C(C)C)OC(C)=O` (configuration not stated), for which the call in [1], in [2], in [3], in [4], in assay [8] and in assay [10] was inactive. The call in assay [11] and in [12] was inactive. The Potency entry in assay [14], in [5], in [6], in assay [7] and in assay [13] was “inactive” in each case. In addition, in assay [9], the max response is -0.984%.

For `CC(C)=CCC[C@](C)(O[C@@H]1O[C@H](CO)[C@@H](O)[C@H](O)[C@H]1O)[C@H]1CC[C@]2(C)[C@@H]1[C@H](O)C[C@@H]1[C@@]3(C)CC[C@H](O[C@@H]4O[C@H](CO)[C@@H](O)[C@H](O)[C@H]4O[C@@H]4O[C@H](CO)[C@@H](O)[C@H](O)[C@H]4O)C(C)(C)[C@@H]3CC[C@]12C`, the outcome in [1], in assay [2], in assay [3], in [4], in assay [8] and in assay [10] was inactive. For the same molecule, the molecule was called inactive in assay [11] and in [12]. Besides, the Potency entry in assay [14], in assay [6] and in assay [7] was “inactive” each time. In addition, in [9], the max response is 4.23%.

With `COc1cc(/C=C/c2ccccc2)oc(=O)c1`, the Potency result in assay [16], in [14], in assay [5] and in assay [6] was “inactive” in each case. Further, the molecule was called inactive in assay [1], in assay [2], in [3], in assay [4], in assay [8] and in assay [10]. The result in assay [11] and in assay [12] was inactive. In addition, the Potency in assay [13] is 7.08 µM (active). For the same molecule, the max response in assay [9] was 2.93%.

Regarding `CCCCCCCCCC=O`, the molecule was called inactive in assay [1], in assay [2], in assay [3], in assay [4], in [8] and in assay [10]. Moreover, the molecule was classed as inactive in assay [11] and in assay [12]. The Potency entry in assay [14], in assay [5], in [6], in [7], in [13] and in assay [15] was “inactive” throughout. Moreover, in assay [9], the max response is 0.0179%.
